PubChem BioAssay (NCI)
The panel holds about 83,000 compounds, 20% with a hit somewhere; the sample as a whole holds those more often.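 Each cell line was grown in a 96-well plate and treated with one concentration of compound for 48 hours. Values below 10 were considered active.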 Values without a mark were called inactive. Calls of active or inactive are those of the source.

How the values were obtained:
Test in all cases: NCI-60 one-dose screen, 48 h (100 = growth as untreated, 0 = no growth, -100 = all killed)
Conditions in all cases: 10 µM unless noted
NCI-H23 lung = tested on: NCI-H23 lung
NCI-H226 lung = tested on: NCI-H226 lung
HOP-62 NSCLC = tested on: HOP-62 NSCLC
NCI-H460 lung = tested on: NCI-H460 lung
HOP-92 NSCLC = tested on: HOP-92 NSCLC
NCI-H522 lung = tested on: NCI-H522 lung
A549/ATCC NSCLC = tested on: A549/ATCC NSCLC
786-0 renal = tested on: 786-0 renal
COLO 205 colon = tested on: COLO 205 colon
DU-145 prostate = tested on: DU-145 prostate
K-562 leukemia = tested on: K-562 leukemia
MALME-3M melanoma = tested on: MALME-3M melanoma
MDA-MB-231 breast = tested on: MDA-MB-231 breast
RXF 393 renal = tested on: RXF 393 renal
SF-268 CNS = tested on: SF-268 CNS
SF-295 CNS = tested on: SF-295 CNS
SF-539 CNS = tested on: SF-539 CNS
UACC-257 melanoma = tested on: UACC-257 melanoma
M14 melanoma = tested on: M14 melanoma

Row | SMILES | growth (NCI-H23 lung) | growth (NCI-H226 lung) | growth (HOP-62 NSCLC) | growth (NCI-H460 lung) | growth (HOP-92 NSCLC) | growth (NCI-H522 lung) | growth (A549/ATCC NSCLC) | growth (786-0 renal) | growth (COLO 205 colon) | growth (DU-145 prostate) | growth (K-562 leukemia) | growth (MALME-3M melanoma) | growth (MDA-MB-231 breast) | growth (RXF 393 renal) | growth (SF-268 CNS) | growth (SF-295 CNS) | growth (SF-539 CNS) | growth (UACC-257 melanoma) | growth (M14 melanoma)
1 | Nc1ncccc1O | 78% | 94.1% | 99.5% | 49.3% | 105% | 61.4% | 77.9% | 111% | 92.6% | 22.8% | 67.6% | 131% | 117% | 76.1% | 96% | 82.4% | 106% | 91.3% | 102%
2 | CC(=O)Nc1sc2c(c1-c1nc3ccccc3s1)CNC2 | 24.9% | 26% | 18.6% | 8.68% (active) | 0.851% (active) | -12.5% (active) | 14.1% | 28.4% | 8.21% (active) | 25.6% | 13.2% | 19% | 21.9% | 18% | 40.4% | 13.3% | 28.4% | 27.6% | 21.9%
3 | COc1ccc(Nc2ncc(C#N)c(NCCCNC(=O)C3CCC3)n2)cc1 | 67.6% | 49% | 31.4% | 41.7% | 64.3% | 85.1% | 61.2% | 50.4% | 33.3% | 60.7% | 50.4% | 78.8% | 56.5% | -4.62% (active) | 30.7% | 76.8% | 28.5% | 113% | 70.9%
4 | O=C(NCCN1CCOCC1)OCc1ccc2c(Cl)cc(Cl)c(O)c2n1 | 72.8% | 94.6% | 47.8% | 63.7% | 77.3% | 81% | 56.8% | 81.9% |  | 57.7% | 31.7% | 73.4% | 93.8% | 77.3% | 57.3% | 49.2% | 77.9% | 89.1% | 54.6%
5 | CCOC(=O)C1=C(c2ccccc2)N=C2N(c3ccccc3)N=C(C(C)=O)N2C1c1ccc(F)cc1 (centres undefined) | 105% | 97.7% | 98.6% | 100% | 93.3% | 97.3% | 101% | 99.6% | 113% | 106% | 96.3% | 97.7% | 98.8% | 75.5% | 99.2% | 98.6% | 101% | 113% | 101%
6 | N=C(N)c1ccc(-c2ccc(-c3cc(Cl)cc(Cl)c3)s2)s1 | -49.5% (active) | 90.8% | -28.3% (active) | -33.9% (active) | 50.2% | -70.6% (active) |  | -74.5% (active) | -75.4% (active) | -72.2% (active) | -52.5% (active) | -13.1% (active) | -55.1% (active) | -84.2% (active) | -43.8% (active) | -69.8% (active) | -60.6% (active) | -46.3% (active) | 1.55% (active)
7 | COc1cc(C[C@H]2COc3cc(O)cc(O)c3C2=O)ccc1O | 49.8% | 101% | 35.4% | 18.6% | 30.9% | 17.2% | 46% | 25.6% | 106% | 43.1% | 9.86% (active) | 62% | 55.3% | 34.7% | 47.2% | 54.5% | 3.27% (active) | 35.8% | 9.16% (active)
8 | CCOC(=O)c1cn2ncnc(Oc3ccc(NC(=O)NC4CC4)c(Cl)c3)c2c1C | 84.6% | 71.4% | 90.9% | 102% | 109% | 75.9% | 99.2% | 93.5% | 108% | 97% | 73.6% | 95.3% | 89.3% | 92.3% | 88.9% | 84.8% | 79.5% | 100% | 98.9%
9 | C/C=C1/CN(CCCCC)CC[C@H]1C(=O)c1cc2ccccc2[nH]1 | 85.1% | 92.9% | 85.5% | 97.3% | 52.3% | 88.1% | 100% | 99.9% | 98.9% | 99% | 69.6% | 91.4% | 88.5% | 94.1% | 89.8% | 94.5% | 98.9% | 108% | 90.2%
